# Results: ChEMBL document CHEMBL1961873, “Compounds: GSK PKIS; Assays: Nanosyn kinase panel” (2012)
# What was measured:
# [1] = target: Serine/threonine-protein kinase MRCK alpha (Homo sapiens) (UniProt Q5VT25); details: at 0.1 µM
# [2] = target: Serine/threonine-protein kinase MRCK alpha (Homo sapiens) (UniProt Q5VT25); details: at 1 µM
# [3] = target: Serine/threonine-protein kinase MRCK beta (Homo sapiens) (UniProt Q9Y5S2); details: at 0.1 µM
# [4] = target: Serine/threonine-protein kinase MRCK beta (Homo sapiens) (UniProt Q9Y5S2); details: at 1 µM
# [5] = target: Ribosomal protein S6 kinase alpha-5 (Homo sapiens) (UniProt O75582); details: at 0.1 µM
# [6] = target: Ribosomal protein S6 kinase alpha-5 (Homo sapiens) (UniProt O75582); details: at 1 µM
# [7] = target: Ribosomal protein S6 kinase alpha-4 (Homo sapiens) (UniProt O75676); details: at 0.1 µM
# [8] = target: Ribosomal protein S6 kinase alpha-4 (Homo sapiens) (UniProt O75676); details: at 1 µM
# [9] = target: Ribosomal protein S6 kinase beta-1 (Homo sapiens) (UniProt P23443); details: at 0.1 µM
# [10] = target: Ribosomal protein S6 kinase beta-1 (Homo sapiens) (UniProt P23443); details: at 1 µM
# [11] = target: T1, 3-phosphoinositide-dependent protein kinase 1 (Homo sapiens) (UniProt O15530); details: at 0.1 µM;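 also: values are mean inhibition of PDK1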
# T1 sequence (whole entry): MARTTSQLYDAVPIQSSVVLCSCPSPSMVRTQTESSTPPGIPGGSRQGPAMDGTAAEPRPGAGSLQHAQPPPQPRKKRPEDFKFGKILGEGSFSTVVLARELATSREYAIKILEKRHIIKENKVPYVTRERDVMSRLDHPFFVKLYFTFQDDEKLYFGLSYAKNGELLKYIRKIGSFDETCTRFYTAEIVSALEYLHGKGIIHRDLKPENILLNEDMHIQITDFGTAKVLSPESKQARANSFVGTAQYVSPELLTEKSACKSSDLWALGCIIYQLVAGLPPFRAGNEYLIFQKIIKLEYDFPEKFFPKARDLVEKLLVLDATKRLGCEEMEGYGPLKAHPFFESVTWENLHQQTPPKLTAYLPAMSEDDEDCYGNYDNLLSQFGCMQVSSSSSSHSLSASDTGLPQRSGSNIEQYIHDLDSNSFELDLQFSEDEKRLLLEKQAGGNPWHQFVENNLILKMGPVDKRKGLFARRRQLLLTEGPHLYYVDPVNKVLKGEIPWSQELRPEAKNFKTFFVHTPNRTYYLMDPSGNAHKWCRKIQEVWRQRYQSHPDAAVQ
# [12] = target: cAMP-dependent protein kinase catalytic subunit alpha (Homo sapiens) (UniProt P17612); details: at 0.1 µM
# [13] = target: cAMP-dependent protein kinase catalytic subunit alpha (Homo sapiens) (UniProt P17612); details: at 1 µM
# [14] = target: Protein kinase C alpha type (Homo sapiens) (UniProt P17252); details: at 0.1 µM
# [15] = target: Protein kinase C alpha type (Homo sapiens) (UniProt P17252); details: at 1 µM
# [16] = target: Protein kinase C beta type (Homo sapiens) (UniProt P05771); details: at 0.1 µM
# [17] = target: Protein kinase C beta type (Homo sapiens) (UniProt P05771); details: at 1 µM
# [18] = target: Protein kinase C eta type (Homo sapiens) (UniProt P24723); details: at 0.1 µM
# [19] = target: Protein kinase C eta type (Homo sapiens) (UniProt P24723); details: at 1 µM
# [20] = target: Protein kinase C gamma type (Homo sapiens) (UniProt P05129); details: at 0.1 µM;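 also: values are mean percent inhibition of PKC gamma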
# Chain of Ribosomal protein S6 kinase alpha-4 (Homo sapiens) (O75676 whole entry, looked up): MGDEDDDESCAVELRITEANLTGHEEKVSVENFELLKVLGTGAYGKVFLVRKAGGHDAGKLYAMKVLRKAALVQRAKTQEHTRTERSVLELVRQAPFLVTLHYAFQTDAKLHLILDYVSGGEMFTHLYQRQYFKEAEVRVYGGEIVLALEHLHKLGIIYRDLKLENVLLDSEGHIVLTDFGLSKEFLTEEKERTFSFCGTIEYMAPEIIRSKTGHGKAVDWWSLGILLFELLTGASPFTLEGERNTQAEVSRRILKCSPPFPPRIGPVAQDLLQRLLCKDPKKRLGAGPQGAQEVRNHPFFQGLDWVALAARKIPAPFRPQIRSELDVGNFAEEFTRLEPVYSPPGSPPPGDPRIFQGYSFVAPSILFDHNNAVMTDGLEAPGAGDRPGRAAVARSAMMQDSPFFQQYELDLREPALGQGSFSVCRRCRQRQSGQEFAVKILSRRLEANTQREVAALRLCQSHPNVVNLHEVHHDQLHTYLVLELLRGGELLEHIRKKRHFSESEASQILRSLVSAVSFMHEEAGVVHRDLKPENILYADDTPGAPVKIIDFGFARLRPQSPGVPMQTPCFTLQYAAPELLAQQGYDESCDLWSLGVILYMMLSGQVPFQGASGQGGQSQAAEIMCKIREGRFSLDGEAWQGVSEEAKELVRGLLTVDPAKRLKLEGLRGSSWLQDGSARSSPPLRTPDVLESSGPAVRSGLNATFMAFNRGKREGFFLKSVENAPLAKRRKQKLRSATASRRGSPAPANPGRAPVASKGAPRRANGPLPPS
# Chain of Serine/threonine-protein kinase MRCK alpha (Homo sapiens) (Q5VT25 whole entry): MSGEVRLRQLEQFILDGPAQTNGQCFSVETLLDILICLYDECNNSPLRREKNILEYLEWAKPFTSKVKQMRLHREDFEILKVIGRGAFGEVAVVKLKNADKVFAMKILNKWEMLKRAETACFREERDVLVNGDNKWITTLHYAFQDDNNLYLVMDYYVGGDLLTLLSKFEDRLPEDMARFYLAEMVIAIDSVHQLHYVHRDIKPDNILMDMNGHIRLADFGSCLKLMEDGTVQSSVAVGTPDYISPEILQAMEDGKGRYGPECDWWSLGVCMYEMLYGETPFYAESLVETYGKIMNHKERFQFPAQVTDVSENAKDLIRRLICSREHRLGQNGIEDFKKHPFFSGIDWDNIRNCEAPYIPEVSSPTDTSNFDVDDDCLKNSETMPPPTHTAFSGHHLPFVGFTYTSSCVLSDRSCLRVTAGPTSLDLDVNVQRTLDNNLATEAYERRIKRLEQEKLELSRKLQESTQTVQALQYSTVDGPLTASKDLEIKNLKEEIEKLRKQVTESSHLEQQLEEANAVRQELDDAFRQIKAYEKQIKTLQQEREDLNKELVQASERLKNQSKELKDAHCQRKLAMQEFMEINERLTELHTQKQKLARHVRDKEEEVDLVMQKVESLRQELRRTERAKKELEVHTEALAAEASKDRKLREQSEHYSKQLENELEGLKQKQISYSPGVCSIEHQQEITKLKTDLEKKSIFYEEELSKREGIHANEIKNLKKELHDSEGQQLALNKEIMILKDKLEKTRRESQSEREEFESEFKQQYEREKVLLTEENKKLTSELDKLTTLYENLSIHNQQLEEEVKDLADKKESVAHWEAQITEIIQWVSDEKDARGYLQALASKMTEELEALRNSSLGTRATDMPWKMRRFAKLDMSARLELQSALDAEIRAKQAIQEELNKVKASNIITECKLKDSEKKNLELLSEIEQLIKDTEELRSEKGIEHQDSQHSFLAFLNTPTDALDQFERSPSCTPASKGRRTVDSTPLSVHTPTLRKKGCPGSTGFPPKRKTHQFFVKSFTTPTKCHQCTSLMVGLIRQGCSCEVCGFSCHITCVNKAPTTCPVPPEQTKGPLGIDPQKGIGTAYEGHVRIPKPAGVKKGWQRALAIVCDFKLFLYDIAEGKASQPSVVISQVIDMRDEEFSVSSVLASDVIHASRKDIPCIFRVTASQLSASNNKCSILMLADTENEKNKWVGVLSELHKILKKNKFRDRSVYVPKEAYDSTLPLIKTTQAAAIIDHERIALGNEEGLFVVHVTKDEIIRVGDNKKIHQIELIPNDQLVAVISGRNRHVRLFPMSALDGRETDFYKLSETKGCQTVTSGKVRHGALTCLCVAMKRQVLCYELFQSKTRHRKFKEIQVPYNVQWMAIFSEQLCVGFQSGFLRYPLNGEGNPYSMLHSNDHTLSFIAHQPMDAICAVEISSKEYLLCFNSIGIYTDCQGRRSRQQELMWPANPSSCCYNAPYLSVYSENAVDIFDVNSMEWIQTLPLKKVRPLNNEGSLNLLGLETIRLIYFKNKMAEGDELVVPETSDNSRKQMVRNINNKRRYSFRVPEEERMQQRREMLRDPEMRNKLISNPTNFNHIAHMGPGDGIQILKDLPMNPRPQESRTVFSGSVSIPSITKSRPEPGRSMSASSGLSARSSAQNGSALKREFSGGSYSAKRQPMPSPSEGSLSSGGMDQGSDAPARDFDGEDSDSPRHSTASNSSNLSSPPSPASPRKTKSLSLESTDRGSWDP
# Chain of Ribosomal protein S6 kinase beta-1 (Homo sapiens) (P23443 whole entry, looked up): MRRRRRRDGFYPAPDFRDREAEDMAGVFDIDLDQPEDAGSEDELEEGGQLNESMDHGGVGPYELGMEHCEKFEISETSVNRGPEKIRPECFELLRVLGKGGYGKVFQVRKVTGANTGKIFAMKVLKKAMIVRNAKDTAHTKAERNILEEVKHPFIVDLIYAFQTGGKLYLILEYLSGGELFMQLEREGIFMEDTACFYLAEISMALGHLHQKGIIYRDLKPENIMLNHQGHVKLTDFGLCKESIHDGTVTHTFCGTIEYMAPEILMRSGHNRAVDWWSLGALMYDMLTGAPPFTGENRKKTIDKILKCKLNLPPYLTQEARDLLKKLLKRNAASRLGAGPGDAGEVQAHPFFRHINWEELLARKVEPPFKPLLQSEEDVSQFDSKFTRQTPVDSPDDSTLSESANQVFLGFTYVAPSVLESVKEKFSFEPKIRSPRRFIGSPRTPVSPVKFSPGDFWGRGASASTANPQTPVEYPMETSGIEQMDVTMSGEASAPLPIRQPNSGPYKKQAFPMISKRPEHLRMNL
# Chain of Ribosomal protein S6 kinase alpha-5 (Homo sapiens) (O75582 whole entry, looked up): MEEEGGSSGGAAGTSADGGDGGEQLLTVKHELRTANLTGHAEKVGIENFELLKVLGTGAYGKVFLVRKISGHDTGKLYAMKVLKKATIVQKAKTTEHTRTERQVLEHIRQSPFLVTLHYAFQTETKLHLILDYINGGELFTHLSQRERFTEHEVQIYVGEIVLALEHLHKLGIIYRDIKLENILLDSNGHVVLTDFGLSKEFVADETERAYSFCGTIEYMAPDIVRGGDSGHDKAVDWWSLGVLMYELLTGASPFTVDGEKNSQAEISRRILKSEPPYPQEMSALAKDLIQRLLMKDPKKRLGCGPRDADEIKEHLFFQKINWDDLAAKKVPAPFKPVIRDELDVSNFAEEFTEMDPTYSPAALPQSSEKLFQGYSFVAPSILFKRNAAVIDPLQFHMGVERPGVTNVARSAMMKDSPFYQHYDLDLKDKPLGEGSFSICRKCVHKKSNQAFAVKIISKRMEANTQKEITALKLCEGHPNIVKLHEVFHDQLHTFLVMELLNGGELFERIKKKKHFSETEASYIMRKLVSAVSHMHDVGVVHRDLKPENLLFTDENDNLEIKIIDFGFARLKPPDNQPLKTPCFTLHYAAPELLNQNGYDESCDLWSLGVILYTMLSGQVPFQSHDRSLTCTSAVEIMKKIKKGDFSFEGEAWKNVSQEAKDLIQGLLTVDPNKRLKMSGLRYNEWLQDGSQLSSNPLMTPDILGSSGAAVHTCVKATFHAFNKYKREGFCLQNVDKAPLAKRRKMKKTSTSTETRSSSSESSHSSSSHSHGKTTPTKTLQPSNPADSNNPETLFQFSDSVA
SMILES,inhibition [1],inhibition [2],inhibition [3],inhibition [4],inhibition [5],inhibition [6],inhibition [7],inhibition [8],inhibition [9],inhibition [10],inhibition [11],inhibition [12],inhibition [13],inhibition [14],inhibition [15],inhibition [16],inhibition [17],inhibition [18],inhibition [19],inhibition [20]
Fc1cccc(COc2ccc(Nc3ncnc4sc(-c5cccs5)cc34)cc2Cl)c1,1.75%,2.49%,1.14%,1.28%,-5.35%,-7.37%,1.59%,1.29%,-0.02%,0.68%,-0.7%,1.34%,1.04%,-0.17%,0.09%,-0.52%,-0.08%,1.43%,1.98%,-0.34%
CC1=C(C(=O)Nc2ccc3[nH]ncc3c2)C(c2ccc3ccccc3c2)CC(=O)N1 (stereo not given),3.1%,22.7%,5.85%,37.9%,10.7%,47.6%,6.16%,34.1%,2.41%,21.4%,2.2%,7.18%,45.9%,1.26%,1.61%,1.81%,0.44%,4.97%,14.1%,0.67%
Cc1cccc(-c2n[nH]cc2-c2ccc3ncccc3n2)n1,0.34%,0.69%,0.87%,1.36%,0.79%,0.35%,1.84%,0.64%,0.55%,-0.68%,1.02%,1.12%,1.28%,0.19%,-0.46%,0.17%,0.39%,-0.08%,2.61%,-0.61%
COc1cc2ncn(-c3cc(O[C@H](C)c4ccccc4Cl)c(C(N)=O)s3)c2cc1OC,1.89%,5.55%,0.35%,1.02%,-1.18%,3.73%,4.32%,13.8%,1.42%,4.7%,2.16%,2.29%,1.54%,-0.04%,0.09%,3.14%,5.95%,4.41%,4.05%,3.01%
CC1=C(C(=O)Nc2ccc3[nH]ncc3c2)C(c2ccc(Cl)c(Cl)c2)CC(=O)N1 (stereo not given),1.51%,20.1%,5.81%,35%,10.3%,46.4%,7.4%,39.1%,3.83%,25.2%,3.64%,7.32%,43.1%,0.41%,1.24%,-1.01%,-0.1%,0.22%,14.1%,1.51%
CS(=O)(=O)CCNCc1nc(-c2ccc3ncnc(Nc4ccc(F)c(Cl)c4)c3c2)cs1,1.82%,3.22%,-0.31%,-0.48%,1.46%,6.15%,1.32%,1.96%,-0.63%,1.77%,1.98%,1.17%,1.29%,0.29%,0.92%,1.56%,2.07%,1.59%,3.26%,2.71%
NS(=O)(=O)c1ccc(N/N=C2\C(=O)Nc3ccc(C(=O)NCCc4c[nH]cn4)cc32)cc1,-0.15%,2.43%,1.24%,2.13%,4.49%,5.44%,4.34%,18.7%,2.49%,8.75%,14.2%,2.18%,7.07%,1.52%,5.32%,1.16%,-0.4%,5.07%,2.38%,0.92%
